Assay outcomes from PubChem.
Sampled rows, rich in hits. Any-hit rate of the full collection: about 2.9%.
NR1D1 modulator: modulates human Rev-erb alpha binding to DNA; P20393; Rev-erbα–FITC-DNA binding, fluorescence polarization, 90 min; activity, % at 10 µM; 370,000 compounds, 0.79% hits; AID 1259318;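 active means activity above about 14%, limit read from the data; passing the limit was not always enough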;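 further: 0% = DMSO wells with 35 nM protein and 100% = DMSO wells with 750 nM protein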
EP2 modulator: modulators of human EP2 prostaglandin E2 receptor | EP2-expressing cells, cAMP HTRF FRET, PGE2 co-stimulation | induction, % at 25 µM | 260,000 compounds, 0.83% hits;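 active means compounds whose cAMP rise, as percent of the full-agonist control response, exceeds 60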;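 further: rat C6 glioma line stably carrying human EP2 under a CMV promoter; the protocol text gives 20 µM as final concentration; 100% = response of wells given 1 µM PGE2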
Target sequence (P43116 whole entry, looked up): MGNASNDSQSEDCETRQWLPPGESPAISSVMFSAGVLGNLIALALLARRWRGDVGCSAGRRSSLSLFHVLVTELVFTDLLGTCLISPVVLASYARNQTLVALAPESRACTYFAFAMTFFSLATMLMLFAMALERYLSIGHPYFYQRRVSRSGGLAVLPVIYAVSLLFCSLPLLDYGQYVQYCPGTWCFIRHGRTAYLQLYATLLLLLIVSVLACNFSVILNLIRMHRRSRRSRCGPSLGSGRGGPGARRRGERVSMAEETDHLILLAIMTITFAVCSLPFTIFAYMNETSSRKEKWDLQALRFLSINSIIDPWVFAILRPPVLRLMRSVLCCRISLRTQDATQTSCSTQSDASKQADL
EP2 antag: blocks the human prostaglandin E2 receptor EP2. P43116. C6 glioma cells expressing human EP2, cAMP TR-FRET; cells stimulated with saturating PGE2. inhibition, % at 25 µM. 260,000 compounds, 0.52% hits;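 active means percent inhibition above 40 after rounding to a whole number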;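 further: rat C6 glioma host cells with rolipram phosphodiesterase inhibitor present; the protocol text gives 20 µM as final concentration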
RAM inhibit: blocks the yeast RAM network; 190,000 compounds, 1.8% hits; inhibition, % at 50 µM; S. cerevisiae dse1pr::URA3 reporter, 5-FOA growth OD615, 2 d; analog-sensitive cbk1-as2 kinase mutant strain;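 active means inhibition above a set limit, 3 SD over mean compound inhibition, cut at about 8.4% in these data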;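 further: 0% = DMSO-only wells with no growth and 100% = 10 µM 1-NA-PP1 full growth; inhibition rescues growth on 5-FOA so higher OD means more RAM inhibition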
PG9 binder: small molecules binding HIV-1 gp120 antibody PG9 | AID 624416 | TR-FRET gp120-PG9 antibody binding | 360,000 compounds, 0.43% hits | inhibition, % at 6.7 µM; in the data active means inhibition above about 8.5%
SKN-1 block: C. elegans SKN-1 inhibition. C. elegans VP596 Pgst-4::GFP/RFP ratio, acrylamide-induced, 24 h. inhibition, % at 21.8 µM. 360,000 compounds, 0.49% hits;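 active means interference check ratio from 0.5 to 1.5 plus GFP to RFP signal ratio inhibition reaching or exceeding a fixed threshold, cut at about 30% in these data, passing the limit was not always enough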
* = called active by the depositor; · = no result given.

SMILES | NR1D1 modulator | EP2 modulator | EP2 antag | RAM inhibit | PG9 binder | SKN-1 block
COc1ccc(CNCCC(c2ccc(OC)cc2)c2ccccc2OC)cc1 (configuration not stated) | 0.6 | · | · | · | 0.6 | 37.5*
Cc1ccc(CN(Cc2cc3cccc(C)c3[nH]c2=O)C(c2nnnn2C2CCCC2)C(C)C)cc1 (configuration not stated) | · | 15.9 | 6.6 | · | · | ·
COC(=O)c1c(NC(=O)C(C)C)sc(C(=O)Nc2ccc(Cl)cc2)c1C | · | -3.3 | 10.1 | · | · | ·
Cc1ccccc1NC(=O)c1ccc(C)c(S(=O)(=O)NCc2cccnc2)c1 | -2.1 | · | · | · | 0.4 | 4.1
CCOC(=O)c1cc2cc3ccccc3cc2[nH]1 | -0.9 | -31.8 | 13.4 | 4.7 | -2.6 | 39.7*
O=c1c(Cl)c(N2CCN(S(=O)(=O)c3ccccc3)CC2)cnn1-c1ccccc1 | 2.1 | -37.8 | 5.9 | 4.8 | 0.1 | 1.8
Cn1c(=O)oc2cc(S(=O)(=O)NCC(O)COc3ccccc3)ccc21 (configuration not stated) | · | -34.0 | 2.8 | · | · | ·
CCCn1ncc(C(=O)N2C[C@H](C(=O)O)[C@@H](c3ccc(F)cc3)C2)c1C | · | -6.1 | · | · | · | ·
Cc1cc(CC(C)C)n(-c2nc3ccccc3c(=O)n2OCc2ccccc2)n1 | -5.5 | 38.3 | 2.5 | 9.8* | 1.0 | 37.1*
O=c1oc(-c2ccccc2)c(-c2ccccc2)c2ccccc12 | -4.6 | · | · | · | 1.0 | 0.7
Cc1ccnc(SCCCn2c(N3CCCCCC3)nc3c2c(=O)[nH]c(=O)n3C)n1 | · | -11.0 | 8.0 | · | · | ·
CC(C)n1c(N(C)C)nc2c1c(=O)n(C)c(=O)n2C | · | 13.0 | 13.9 | · | · | ·
O=[N+]([O-])c1ccc(CSc2nc3ccccc3o2)cc1 | 3.6 | -7.0 | 4.0 | 1.9 | 1.7 | 68.9*
O=c1c2ccccc2[nH]c(=S)n1CCc1ccccc1 | 5.4 | 8.8 | 1.1 | 4.6 | -1.7 | 8.0
COCC(C)NC(=O)[C@H]1C[C@@H](c2ccc(F)cc2)NS(=O)(=O)N1C (some centres not stated) | · | 8.4 | · | · | · | ·
O=C(NCc1ccc2c(c1)OCO2)c1ccc(CSCc2cccc(Cl)c2)o1 | 1.6 | -47.2 | 5.3 | 8.8* | -0.7 | 7.3
CN1/C(=C\C(=O)COC(=O)CNC(=O)c2ccc3ccccc3c2)C(C)(C)c2ccccc21 | 7.1 | -28.2 | 13.3 | 6.7 | 0.1 | 40.3*
COc1ccc2cc(N3CCCC3=O)ccc2c1 | -0.1 | · | · | · | -1.1 | 40.7*
Cc1ccc(C)c(-n2c(CNC(=O)c3ccco3)nnc2SCC(=O)N2CCc3ccccc32)c1 | 4.5 | 15.0 | · | 2.8 | -2.1 | 39.0*
CC(CO)(CO)N=Cc1cc(I)cc(I)c1O | · | 39.1 | 44.1* | · | · | ·
Cc1ccc2nc(-c3ccccc3)c(Cc3cccc(Cl)c3)n2c1 | -0.3 | · | · | · | -0.2 | -9.0
C#CCSc1ncc(-c2ccccc2)cn1 | 4.2 | 16.9 | 3.6 | 1.6 | 0.8 | 90.4*
CCN1CCN(CCCN(Cc2ccco2)C(=S)Nc2cc(Cl)ccc2C)CC1 | -1.7 | -12.5 | 4.6 | 0.7 | 0.7 | -6.5
Cc1ccc2c(c1)c(C)c(C)n2CC(O)Cn1nnc2ccccc21 (configuration not stated) | -2.0 | -21.6 | 9.2 | 3.1 | -2.1 | 60.3*
Cc1cccc2cc(C(c3nnnn3C(C)(C)C)N3CCN(c4ccc(F)cc4)CC3)c(=O)[nH]c12 (configuration not stated) | · | 8.0 | 13.8 | · | · | ·
SMILES | NR1D1 modulator | EP2 modulator | EP2 antag | RAM inhibit | PG9 binder | SKN-1 block
CC1(C)CCC2=C(O1)c1ccccc1C(=O)C2=O | · | -31.4 | 40.6* | · | · | ·
O=C(COC(=O)[C@H](Cc1ccccc1)NC(=O)c1ccco1)NC(c1ccccc1)c1ccccc1 | 6.5 | 62.2* | 11.1 | 3.7 | 3.7 | -26.3
C=Cn1cc(CN(CCCN2CCOCC2)Cc2ccc(C)o2)c(C)n1 | · | 4.0 | 8.1 | · | · | ·
CC1CCN(C(=O)CN(c2ccc(F)cc2)S(C)(=O)=O)CC1 | · | -30.0 | 5.0 | · | · | ·
Cc1nn2c(-c3ccccc3)ccnc2c1-c1ccccc1 | 4.1 | 6.0 | 11.1 | 0.7 | 0.2 | 11.1
CCCS(=O)(=O)NCc1ccc2c(c1)cc(C)n2C | 8.4 | 17.5 | 11.2 | 2.9 | -0.2 | 53.1*
COC(=O)c1c(NC(=O)c2ccc(Cl)cc2)sc(C(=O)Nc2ccccc2OC)c1C | · | -9.7 | 25.4 | · | · | ·
